Inconclusive results are not listed. Where a call stands in place of a potency, no number is given. Calls of active or inactive are those of the source. The call rests on the fitted dose curve; in most records, active means well fitted curve in the direction sought with a large enough effect; inconclusive means small, poorly fitted or top-dose-only effect, or another doubt; inactive means no such curve, though single readings can be large or run the other way.
Potency means the concentration at half of the fitted maximal effect.

The test has as its system NanoLuc luciferase (engineered Oplophorus gracilirostris luciferase). Put plainly: Confirmatory Nanoluciferase (NLuc) qHTS assay for identification of artifact compounds. Particulars: secreted NLuc in S16 cell medium, luminescence, 5 min; series mostly up to 39 µM. The source says:
PI: Alexander Tropsha Ph.D. UNC Eshelman School of Pharmacy University of North Carolina, Chapel Hill, North Carolina Hits from high-throughput screening (HTS) of chemical libraries are often false positives due to their interference with the assay detection technology. In response to this problem, we generated the largest publicly available library of chemical liabilities and developed a free webtool to predict HTS artifacts, both of which are described herein. More specifically, we generated, curated, and integrated HTS datasets for thiol reactivity, redox activity, and luciferase (firefly and nano) activity. Using these curated datasets, we developed and validated several Quantitative Structure-Interference Relationship (QSIR) models to predict nuisance behavior. […] These models were employed for virtual profiling of the National Center for Advancing Translational Science's (NCATS) in-house library, and 256 compounds for each assay were selected for the experimental validation of nuisance behavior. The BA for these external predictions ranged from 58 to 78% for compounds within the applicability domains of the models. […] The models developed in this study, along with aggregation models previously developed by our group (SCAM Detective) were implemented in "Liability Predictor," an online tool which may be used as part of chemical library design or for triaging HTS hits. Both the models and the curated datasets are publicly available at https://liability.mml.unc.edu/.
PROTOCOL TABLE SEQUENCE No. (e.g., 1, 2, 3, etc.); PARAMETER (e.g., Cells, Incubation, Reagent, etc.); VALUE; DESCRIPTION. 1; Reagent; 2 uL; Nanoluciferase media. 2; Compounds and control; 16 nL; Kalypsis pin tool (Wako USA) equipped with a 1536-well pin head. 3; Incubation; 15 min. 4; Reagent; 2 uL; Luciferase enzyme. 5; Incubation; 5 min. 6; Detection; Luminescence, ViewLux microplate reader. NOTES (numbers refer to Sequence numbers above) 1. Medium was collected from the culture flasks of NLuc-expressing S16 cells (80% confluent) prior to cell plating, filtered through a 0.22um filter, and frozen at -20C prior to use. Media was diluted (1:55) and 2 uL was dispensed into all wells of a 1536-well assay plate (solid-bottom white plate; Greiner Bio One, Monroe, NC). 2. A Wako Pin-tool (Wako Automation, Richmond, VA) was used to transfer 16 nL of compounds (consisting of 7-plates in qHTS format, final concentration range 18.3 nM to 114 uM) or control Cilnidipine (final concentration range 623 nM to 80 uM). 3. 15 min. incubation at room temperature protected from light. 4. 2 uL of NLuc substrate (1:100 in Nano-Glo luciferase buffer; Nano-Glo luminescence assay, Promega, Madison, WI) was dispensed for a final assay volume of 4 uL. 5. Plates were centrifuged (121xg, 15 seconds) and incubated for 5 minutes. 6. Samples were read for luminescence on a ViewLux CCD imager (PerkinElmer). Data were normalized to no-enzyme (0% activity) and no-inhibitor (DMSO; 100%) controls and the resulting percent inhibition data were fitted to a 4-parameter Hill equation using NCATS in-house software.
As for `N#C/C(=C\c1ccc(-c2cc(Cl)ccc2Cl)o1)C(=O)Nc1ccccc1C(=O)O`, the Potency was 12.2 µM (active).
In the case of `CO[C@H]1C[C@H](O[C@H]2[C@H](C)[C@@H](O[C@@H]3O[C@H](C)C[C@H](N(C)C)[C@H]3O)[C@@H](C)C[C@]3(CO3)C(=O)[C@H](C)[C@@H](O)[C@@H](C)[C@@H](C)OC(=O)[C@@H]2C)O[C@@H](C)[C@@H]1O`, the Potency entry is “inactive”.
Next, `Oc1ccc(-c2csc(-c3ccc(F)cc3)n2)c(O)c1`: “inactive”; `OCC(O)C(O)C(OC1OC(CO)C(O)C(O)C1O)C(O)CO` (stereo not given): “inactive”.
For the molecule `COc1ccc(NC(=O)c2csnn2)cc1Cl`, the Potency entry is “inactive”.
Next, `CCOC(=O)c1ccc(N2C(=O)c3n[nH]c(-c4ccco4)c3C2c2ccc(F)cc2)cc1` (stereo not given): “inactive”; `Oc1ccc(C2(c3ccc(O)cc3)CC3CC2C2CCCC32)cc1` (stereo not given): “inactive”; `O=C(COc1ccc(Cl)cc1)Nc1ccc2nc(SCC(=O)N3CCCC3)sc2c1`: “inactive”.
Next, `Cc1cc(O)cc(O)c1C(=O)O`: “inactive”; `CCOC(=O)C1=C(CNCc2ccc(Cl)cc2)NC(=O)NC1c1ccccc1` (stereo not given): “inactive”.
Next, `Cc1ccc(N2CC(NC(=O)C(=O)c3c[nH]c4ccccc34)CC2=O)cc1` (stereo not given): “inactive”; `CCOC(=O)c1c(C)[nH]c(CCC(=O)NCCCN2CCN(c3ccc(F)cc3)CC2)c1C`: “inactive”.
For `CCOC(=O)N1CCN(S(=O)(=O)N2CCCC(C(=O)NCc3cc(OC)ccc3OC)C2)CC1` (stereo not given), the Potency result was “inactive”.
As to `CCCC(=O)Nc1cc2nn(-c3ccccc3)nc2cc1C`, the Potency result was “inactive”.
Next, `COc1ccc(NC(=O)CSc2c3c(nc4ccccc24)CCC3)cc1Cl`: “inactive”; `CC(=O)S[C@H]1CC2=CC(=O)CC[C@@]2(C)[C@H]2CC[C@@]3(C)[C@H](CC[C@]34CCC(=O)O4)[C@@H]12`: “inactive”; `COc1ccc(C2=Nn3c(nnc3-c3cccc(OC)c3)SC2)cc1`: “inactive”.
Next, `O=C(OCC#CCSc1nnc(-c2ccc3ccccc3c2)o1)c1ccsc1`: “inactive”; `CN1C(=O)Cc2cc(S(=O)(=O)NCc3ccccc3Cl)ccc21`: “inactive”; `Cc1cc(C)cc(-n2c(SCC(=O)N3CCCCCC3)nc3c([nH]c4ccccc43)c2=O)c1`: “inactive”.
As for `CCC(C(=O)NCc1cc(OC)ccc1OC)n1nc(C)c2sc3ccccc3c2c1=O` (stereo not given), the Potency entry was “inactive”.
Next, `CCOc1ccc(OCC)c(NS(=O)(=O)c2c(C)[nH]c(=O)[nH]c2=O)c1`: “inactive”; `O=C(CSc1nc(-c2ccccc2)cn1-c1ccccc1)Nc1ccccc1`: “inactive”; `COC(=O)c1scc(-c2ccc(C)cc2)c1S(=O)(=O)Nc1cc(Cl)ccc1C`: “inactive”.
In the case of `Cc1ccc(NC(=O)Nc2nnc(SCC(=O)N3CCCCC3)s2)cc1`, the Potency result was “inactive”.
Next, `CCCCn1c(SCC(=O)Nc2ccc(F)cc2)nc2c(sc3ccccc32)c1=O`: “inactive”; `COc1cccc(CNS(=O)(=O)c2cnc(N)nc2)c1`: “inactive”; `CC(C)[C@@H](C)/C=C/[C@@H](C)[C@H]1CC[C@H]2/C(=C/C=C3\C[C@@H](O)CC[C@@H]3C)CCC[C@]12C`: “inactive”.
Next, `O=C(Nc1cc(-c2ccc(F)c(F)c2)no1)c1ccccc1F`: “inactive”; `COc1cccc(C(=O)Nc2ccccc2-c2nnc(-c3ccc(C(C)(C)C)cc3)o2)c1`: “inactive”; `COc1ccccc1CNC(=O)c1nn(-c2ccc(C)cc2)c(=O)c2c1c1ccccc1n2C`: “inactive”.
Next, `COc1ccc(C2Nc3ccccc3C(=O)N2CC(C)(C)C)cc1COc1ccc(NC(C)=O)cc1` (stereo not given): “inactive”; `CCOC(=O)c1c(S(=O)(=O)NCC(=O)Nc2ccc(F)cc2C)c(C)n(C)c1C`: “inactive”.
On to `O=c1c2ccccc2nc2sc(Nc3ccc(Br)cc3)nn12`, for which the Potency result is “inactive”.
`CCOc1ccc(-c2cc(NC(=O)Nc3ccccc3Cl)c(C(=O)OC)s2)cc1`: the Potency result was “inactive”.
Next, `CC(C)CCC[C@@H](C)[C@H]1CC[C@H]2[C@@H]3CC[C@@H]4C[C@H](O)CC[C@]4(C)[C@H]3CC[C@]12C`: “inactive”; `Cc1nc2nc(CNC(=O)OC(C)(C)C)nn2c(C)c1CCC(=O)NCc1ccccc1Cl`: “inactive”; `COc1ccc(-n2nc(C(=O)Nc3cccc(C)n3)c3c4ccccc4n(C)c3c2=O)cc1`: “inactive”.
Regarding `Fc1ccc(-c2cc(-c3nc(-c4ccc(Cl)cc4)no3)[nH]n2)cc1`, the Potency entry was “inactive”.
Next, `CCCCCCCCCCCCCC(=O)N[C@@H](C)[C@H](O)c1ccccc1`: “inactive”.

For the origin of these results see PubChem BioAssay AID1845224 (National Center for Advancing Translational Sciences (NCATS), 2023).
